Reference: PubChem BioAssay (NCATS)
Inconclusive results are not listed. Where a call stands in place of a potency, no number is given. Values without a mark were called inactive. The source made the active and inactive calls. The call rests on the fitted dose curve; in most records, active means well fitted curve in the direction sought with a large enough effect; inconclusive means small, poorly fitted or top-dose-only effect, or another doubt; inactive means no such curve, though single readings can be large; an effect the other way counts as inactive or inconclusive.

Columns and labels:
HEK293 = test: Cytotoxic Profiling of Annotated Libraries Using Quantitative High-Throughput Screening (AID 1296008); details: Five cell lines viability, CellTiter-Glo ATP luminescence, 48-72 h; max response: active compounds read low; further: nearly all actives have a fitted effect of over 60% in size; further: potency means the concentration at half of the fitted maximal effect
Method in brief: (§1)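 Cells exposed to compounds for 48 or 72 hr at 37 degrees Celsius. Viability read as ATP-coupled luminescence with CellTiter-Glo after 10 min at room temperature.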

KB-3-1 = test: as above; details: Five cell lines viability, CellTiter-Glo ATP luminescence, 48-72 h; max response: active compounds read low
Method in brief: as §1

NIH3T3 [1] = test: as above; details: Five cell lines viability, CellTiter-Glo ATP luminescence, 48-72 h; max response: active compounds read low
Method in brief: as §1

HEK293T [2] = test: qHTS assay to identify novel small-molecules to repurpose for Merkel cell carcinoma treatment (AID 1296009); details: MCC and control cell lines, CellTiter-Glo viability, 72 h; at 44.8 µM (top of the series) unless noted; further: nearly all actives have a fitted effect of over 60% in size
Method in brief: (§2)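 Dose-response viability screen; 72 hr exposure at 37 degree celsius; CellTiter-Glo added, 10 min room temperature, luminescence read; RLUs scaled between no-cell and DMSO wells.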

C33A = test: Primary qHTS to identify gynecologic anti-cancer compounds using libraries of approved drugs and bioactive compounds (AID 1345084); details: Gynecologic cancer cell panel viability, ATPlite luminescence, 48 h; series mostly up to 57.5 µM; further: nearly all actives have a fitted effect of over 55% in size
Method in brief: (§3)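 Cells, 1,000 per well, plated 16 h, then exposed 48 h at 37 C to compounds. Viability by ATPlite luminescence after 15 min at room temperature.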

CAOV3 = test: as above; details: Gynecologic cancer cell panel viability, ATPlite luminescence, 48 h; series mostly up to 57.5 µM
Method in brief: as §3

CASKI = test: as above; details: Gynecologic cancer cell panel viability, ATPlite luminescence, 48 h; series mostly up to 57.5 µM
Method in brief: as §3

Es-2 = test: as above; details: Gynecologic cancer cell panel viability, ATPlite luminescence, 48 h; series mostly up to 57.5 µM
Method in brief: as §3

HeLa = test: as above; details: Gynecologic cancer cell panel viability, ATPlite luminescence, 48 h; series mostly up to 57.5 µM
Method in brief: as §3

Hek293T [3] = test: as above; details: Gynecologic cancer cell panel viability, ATPlite luminescence, 48 h, control line for the selectivity index; series mostly up to 57.5 µM
Method in brief: as §3

JEG-3 = test: as above; details: Gynecologic cancer cell panel viability, ATPlite luminescence, 48 h; series mostly up to 57.5 µM
Method in brief: as §3

NIH3T3 [4] = test: qHTS assay to identify novel small-molecules to repurpose for Merkel cell carcinoma treatment (AID 1296009); details: MCC and control cell lines, CellTiter-Glo viability, 72 h; at 44.8 µM (top of the series) unless noted; further: nearly all actives have a fitted effect of over 60% in size
Method in brief: as §2

In the case of `Cc1cc(=O)oc2c(C=O)c(O)ccc12`, the outcome (HEK293) is reported as “inactive”, the outcome (KB-3-1) is reported as “inactive” and the max response (NIH3T3 [1]) is reported as -0.325%. The outcome (HEK293T [2]) was “inactive”, the Potency (C33A) was “inactive” and the Potency (CAOV3) was “inactive”. For the same molecule, the Potency (CASKI) was “inactive”, the Potency (Es-2) was “inactive” and the Potency (HeLa) was “inactive”. For the same molecule, the Potency (Hek293T [3]) was “inactive” and the Potency (JEG-3) was “inactive”.
With `CC(C)C[C@H](CC(=O)NO)C(=O)N[C@H](C(=O)N[C@@H](C)C(=O)NCCN)C(C)(C)C` the max response (HEK293) was -1.44%, the outcome (KB-3-1) was “inactive” and the outcome (NIH3T3 [1]) was “inactive”. The outcome (NIH3T3 [4]) was “inactive [at 9.27 µM]”, the activity change, negative = cytotoxicity (C33A) was 18.9% [at 11.6 µM] and the activity change, negative = cytotoxicity (CAOV3) was 17.3% [at 11.6 µM]. It also gave an activity change, negative = cytotoxicity (CASKI) of 5.02% [at 11.6 µM], an activity change, negative = cytotoxicity (Es-2) of 10.1% [at 11.6 µM] and an activity change, negative = cytotoxicity (HeLa) of 11.1% [at 11.6 µM]. The activity change, negative = cytotoxicity (Hek293T [3]) was 15.9% [at 11.6 µM] and the activity change, negative = cytotoxicity (JEG-3) was 0.977% [at 11.6 µM].
For `CCc1c(C)nc2c(-c3cnn(-c4cc(CO)ccn4)c3)c[nH]n2c1=O`, the outcome (HEK293) was “inactive”, the max response (KB-3-1) was -1.88% and the max response (NIH3T3 [1]) was -6.61%. The outcome (HEK293T [2]) was “inactive”, the Potency (C33A) was “inactive” and the Potency (CASKI) was “inactive”. For the same molecule, the Potency (Es-2) was “inactive”, the Potency (HeLa) was “inactive” and the Potency (Hek293T [3]) was “inactive”. The Potency (JEG-3) was “inactive”.
In the case of `O=C(O)CC(=O)OC[C@H]1O[C@@H](Oc2ccc3c(c2)OC[C@H]2c4cc5c(cc4O[C@@H]32)OCO5)[C@H](O)[C@@H](O)[C@@H]1O`, the outcome (HEK293) is reported as “inactive”, the max response (KB-3-1) is reported as -2.44% and the max response (NIH3T3 [1]) is reported as -8.59%. The outcome (HEK293T [2]) was “inactive [at 17.4 µM]”, the Potency (C33A) was “inactive” and the Potency (CAOV3) was “inactive”. The Potency (CASKI) was “inactive”, the Potency (Es-2) was “inactive” and the Potency (HeLa) was “inactive”. For the same molecule, the Potency (Hek293T [3]) was “inactive” and the Potency (JEG-3) was “inactive”.
For `CC1C=CC2CCCCC2C1CCC1CC(O)CC(=O)O1` (configuration not stated), the outcome (HEK293) was “inactive”, the max response (KB-3-1) was 3.85% and the max response (NIH3T3 [1]) was -16%. For the same molecule, the outcome (HEK293T [2]) was “inactive”, the Potency (C33A) was “inactive” and the Potency (CASKI) was “inactive”. For the same molecule, the Potency (Es-2) was “inactive”, the Potency (HeLa) was “inactive” and the Potency (Hek293T [3]) was “inactive”. The Potency (JEG-3) was “inactive”.
`CC1(C)CC[C@]2(C(=O)O)CC[C@]3(C)C(=CCC4[C@@]5(C)CC[C@H](O[C@@H]6O[C@H](CO)[C@@H](O)[C@H](O)[C@H]6O[C@@H]6O[C@H](CO)[C@@H](O)[C@H](O)[C@H]6O)[C@@](C)(CO)C5CC[C@]43C)[C@@H]2C1` (some centres not stated) was tested, and the max response (HEK293) was -6.18%, the max response (KB-3-1) was 8.35% and the outcome (NIH3T3 [1]) was “inactive”. The outcome (NIH3T3 [4]) was “inactive [at 17.4 µM]”, the Potency (C33A) was “inactive” and the Potency (CAOV3) was “inactive”. The Potency (CASKI) was “inactive”, the Potency (Es-2) was “inactive” and the Potency (HeLa) was “inactive”. For the same molecule, the Potency (Hek293T [3]) was “inactive” and the Potency (JEG-3) was “inactive”.
In the case of `C/C=C/c1ccc(O[C@@H]2O[C@H](CO)[C@@H](O)[C@H](O)[C@H]2O)c(OC)c1`, the Potency (HEK293) is reported as 11.4 µM (active) and the max response (KB-3-1) is reported as -6.82%.
`CC(=O)C=C=C1C(C)(C)CC(O[C@@H]2O[C@H](CO)[C@@H](O)[C@H](O)[C@H]2O)CC1(C)O` (some centres not stated) was tested, and the outcome (HEK293) was “inactive”, the max response (KB-3-1) was 0.592% and the max response (NIH3T3 [1]) was 4.66%. For the same molecule, the outcome (HEK293T [2]) was “inactive”, the Potency (C33A) was “inactive” and the Potency (CAOV3) was “inactive”. The Potency (CASKI) was “inactive”, the Potency (Es-2) was “inactive” and the Potency (HeLa) was “inactive”. For the same molecule, the Potency (Hek293T [3]) was “inactive” and the Potency (JEG-3) was “inactive”.
`C=C[C@H]1C(O[C@@H]2O[C@H](CO)[C@@H](O)[C@H](O)[C@H]2O)OC=C2C(=O)N3CCc4c([nH]c5ccccc45)C3CC21` (some centres not stated) was tested, and the outcome (HEK293) was “inactive”, the outcome (KB-3-1) was “inactive” and the max response (NIH3T3 [1]) was 2.27%. For the same molecule, the outcome (HEK293T [2]) was “inactive [at 17.4 µM]”, the Potency (C33A) was “inactive” and the Potency (CAOV3) was “inactive”. The Potency (CASKI) was “inactive”, the Potency (Es-2) was “inactive” and the Potency (HeLa) was “inactive”. For the same molecule, the Potency (Hek293T [3]) was “inactive” and the Potency (JEG-3) was “inactive”.
`C=C(C)C1CCC2(C(=O)O[C@@H]3O[C@H](CO[C@@H]4O[C@H](CO)[C@@H](O)[C@H](O)[C@H]4O)[C@@H](O)[C@H](O[C@@H]4O[C@@H](C)[C@H](O)[C@@H](O)[C@H]4O)[C@H]3O)CCC3(C(=O)O)C(CCC4C5(C)CCC(O)C(C)(C)C5CCC43C)C12` (some centres not stated) was tested, and the outcome (HEK293) was “inactive”, the outcome (KB-3-1) was “inactive” and the outcome (NIH3T3 [1]) was “inactive”. The outcome (HEK293T [2]) was “inactive [at 9.27 µM]”, the outcome (NIH3T3 [4]) was “inactive [at 9.27 µM]” and the activity change, negative = cytotoxicity (C33A) was -9.37% [at 11.6 µM]. For the same molecule, the activity change, negative = cytotoxicity (CAOV3) was -3.74% [at 11.6 µM], the activity change, negative = cytotoxicity (CASKI) was 13.9% [at 11.6 µM] and the activity change, negative = cytotoxicity (Es-2) was 1.26% [at 11.6 µM]. For the same molecule, the activity change, negative = cytotoxicity (HeLa) was -0.105% [at 11.6 µM], the activity change, negative = cytotoxicity (Hek293T [3]) was -3.68% [at 11.6 µM] and the activity change, negative = cytotoxicity (JEG-3) was 18.7% [at 11.6 µM].
With `CCN1CCN(Cc2ccc(NC(=O)Nc3ccc(Oc4cc(NC)ncn4)cc3)cc2C(F)(F)F)CC1` the max response (HEK293) was -109%, the Potency (KB-3-1) was 6.51 µM (active) and the max response (NIH3T3 [1]) was -75.2%.
`COC(=O)C1=CO[C@@H](O[C@@H]2O[C@H](CO)[C@@H](O)[C@H](O)[C@H]2O)[C@@H]2C(CO)=CC[C@]12O` was tested, and the outcome (HEK293) was “inactive”, the max response (KB-3-1) was 9.91% and the max response (NIH3T3 [1]) was 1.93%. For the same molecule, the outcome (HEK293T [2]) was “inactive [at 17.4 µM]”, the Potency (C33A) was “inactive” and the Potency (CASKI) was “inactive”. For the same molecule, the Potency (Es-2) was “inactive”, the Potency (HeLa) was “inactive” and the Potency (Hek293T [3]) was “inactive”. For the same molecule, the Potency (JEG-3) was “inactive”.
In the case of `CC/C=C\CCO[C@@H]1O[C@H](CO[C@@H]2OC[C@H](O)[C@H](O)[C@H]2O)[C@@H](O)[C@H](O)[C@H]1O`, the outcome (HEK293) is reported as “inactive”, the outcome (KB-3-1) is reported as “inactive” and the max response (NIH3T3 [1]) is reported as -20.8%. The outcome (HEK293T [2]) was “inactive”, the Potency (C33A) was “inactive” and the Potency (CAOV3) was “inactive”. For the same molecule, the Potency (CASKI) was “inactive”, the Potency (Es-2) was “inactive” and the Potency (HeLa) was “inactive”. The Potency (Hek293T [3]) was “inactive” and the Potency (JEG-3) was “inactive”.
For `C[C@H](Nc1ncnc2nc[nH]c12)c1cc2ccc(F)cc2nc1-c1ccccn1`, the outcome (HEK293) was “inactive”, the outcome (KB-3-1) was “inactive” and the max response (NIH3T3 [1]) was -0.749%. The outcome (HEK293T [2]) was “inactive”, the Potency (C33A) was “inactive” and the Potency (CAOV3) was “inactive”. For the same molecule, the Potency (CASKI) was “inactive”, the Potency (Es-2) was “inactive” and the Potency (HeLa) was “inactive”. For the same molecule, the Potency (Hek293T [3]) was “inactive” and the Potency (JEG-3) was “inactive”.
In the case of `CC(O)/C=C/C1(O)C(C)C(O[C@@H]2O[C@H](CO)[C@@H](O)[C@H](O)[C@H]2O)C(O)CC1(C)C` (some centres not stated), the outcome (HEK293) is reported as “inactive”, the max response (KB-3-1) is reported as -3.24% and the outcome (NIH3T3 [1]) is reported as “inactive”. The outcome (HEK293T [2]) was “inactive [at 17.4 µM]”, the outcome (NIH3T3 [4]) was “inactive [at 17.4 µM]” and the Potency (C33A) was “inactive”. The Potency (CAOV3) was “inactive”, the Potency (CASKI) was “inactive” and the Potency (Es-2) was “inactive”. For the same molecule, the Potency (HeLa) was “inactive”, the Potency (Hek293T [3]) was “inactive” and the Potency (JEG-3) was “inactive”.
